Results on 40 molecules are retold here after PubChem BioAssay (NCATS).

Results filed as inconclusive are left out. Active and inactive are the calls of the source. The call rests on the fitted dose curve; in most records, active means well fitted inhibition curve with a large enough effect; inconclusive means small, poorly fitted or top-dose-only effect; inactive means no such curve, though single readings can be large or run the other way.
Potency means the concentration at half of the fitted maximal effect.

A short description of this assay: BET inhibitor-based combinations targeting novel dependencies in MECOM-rearranged (r) AML: OCI-AML3 cell line (AID 2202232). Further: nearly all actives have a fitted effect of over 35% in size. Particulars: CellTiter-Glo luminescence, 48 h; Potency: OCI-AML3 viability; series mostly up to 46 µM; viability (% of control): at the top concentration. An excerpt: Ecotropic viral insertion site 1 (EVI1) is located on chromosome 3q26.2 as part of the MECOM (MDS and EVI1 complex) locus. Under normal hematopoiesis, EVI1 is a regulator of hematopoietic stem cell maintenance and self-renewal and EVI1 levels decrease as the cells differentiate. In approximately 5-10% of de novo acute myeloid leukemia (AML) EVI1 is aberrantly expressed, including Chromosomal inv(3)(q21;q26.2) or t(3;3)(q21;q26.2) alterations (MECOM-r) that account for about 50% of AML with EVI1 overexpression 31. AMLs with high levels of EVI1 have a poor prognosis and an overall survival time averaging between 10-14 months. EVI1 overexpression confers resistance in leukemia cells, highlighting the need to develop new targeted therapies for EVI1 overexpressing AMLs.
Here, we performed an unbiased chemical drug screening by evaluating the single agent activity of a collection of 2,480 oncology-focused, approved and investigational drugs (NCATS Mechanism Interrogation Plates, MIPE v5.0) against a panel of seven AML cell lines. These included four MECOM-r cell-lines (AML-191, AML-194, UCSD-AML1 and HNT-34) and three non-MECOM-r AMLs (MV4-11, OCI-AML3 and SET-2). Exploiting the mechanistic redundancy built in the library, we identified target-level sensitivities in MECOM-r AML cells and relative activity as compared to other AML subtypes.
A collection of 2480 mechanistically annotated dugs (MIPE v5.0) was used to screen four 3q26.2 rearranged AML cell lines and three non-3q26.2 rearranged AML cell lines. This library purposely exploits redundancy by including multiple inhibitors of key onco-targets, while simultaneously encompassing mechanistic diversity, targeting more than 800 distinct mechanisms of action. Briefly, cells were seeded in 5 uL of growth media using a Multidrop Combi dispenser into 1536 well white polystyrene tissue culture treated plates (Corning) at a density of 500cells/well. For each cell-line, for each of the 2480 drugs in MIPE v5.0 library, an 11-point dose curve was generated via a 1536 pin-tool. Plates were incubated for 48 hr at standard incubator conditions, covered by a stainless steel gasketed lid to prevent evaporation. Cell viability was determined by luminescence based, Cell Titer Glo assay (Promega). In detail, 3 uL of Cell Titer Glo were added to each well and plates were incubated at room temperature for 15 min with a stainless-steel lid in place. Luminescence readings were taken using a Viewlux (PerkinElmer) with a 2 s exposure time per plate. Compound dose-response curves were normalized to DMSO and empty well controls on each plate. Quantitative drug activity data from dose-response curves was determined utilizing area Under the Curve (AUC) and Z-transformed AUC (Z-AUC, a mean-centering transformation applied to each individual cell-line screened).
Regarding `O=C(O)c1cc(O)c2c(c1)C(=O)c1cccc(O)c1C2=O`, the Potency is 5.9 µM (active).

`Oc1ccc(/C=C/c2cc(O)cc(O)c2)cc1`: the Potency was 14.8 µM (active).

As for `CN(C)CCOC(c1ccccc1)c1ccccc1`, the “viability (% of control)” value is 97% (inactive).

In the case of `N[C@@H](CC(=O)N1CCn2c(nnc2C(F)(F)F)C1)Cc1cc(F)c(F)cc1F`, the “viability (% of control)” value was 84.2% (inactive).

Turning to `COc1cc2c(Oc3ccc(NC(=O)C4(C(=O)Nc5ccc(F)cc5)CC4)cc3F)ccnc2cc1OCCCN1CCOCC1`, the Potency is 11.8 µM (active).

Turning to `Cc1cc(OCCCS(C)(=O)=O)cc(C)c1-c1cccc(COc2ccc3c(c2)OC[C@H]3CC(=O)O)c1`, the “viability (% of control)” value is 112% (inactive).

On to `COc1cc(C[C@@H](CO)[C@H](CO)Cc2ccc(O)c(OC)c2)ccc1O`, for which the “viability (% of control)” value is 111% (inactive).

`CCCCOc1ccc(C(=O)Nc2ccc(F)cc2F)cc1`: the “viability (% of control)” value is 85% (inactive).

Turning to `Cc1cnc(Nc2ccc(N3CCN(C)CC3)cc2)nc1Nc1cccc(S(=O)(=O)NC(C)(C)C)c1`, the Potency is 5.25 µM (active).

As for `OC1CCC(Nc2ncc3nc(Nc4c(F)cc(F)cc4F)n([C@@H]4CCOC4)c3n2)CC1` (stereo not given in full), the Potency was 18.6 µM (active).

On to `c1ccc2c(CCNc3ccc(Nc4ccncc4)cc3)c[nH]c2c1`, for which the Potency is 1.32 µM (active).

With `NC(=O)c1noc([C@H](CCCC2CCCCC2)CC(=O)NO)n1`, the Potency was 14.8 µM (active).

As for `CNC(=O)c1c(-c2ccc(F)cc2)oc2cc(N(CCO)S(C)(=O)=O)c(C3CC3)cc12`, the “viability (% of control)” value is 111% (inactive).

For the molecule `Cc1cc(C(C)(C)C)c(O)c(C)c1CC1=NCCN1`, the “viability (% of control)” value was 105% (inactive).

For `Cn1cc(-c2cnn3c(N)c(Br)c([C@@H]4CCCNC4)nc23)cn1`, the Potency is 13.2 µM (active).

With `CC(=O)Nc1nc(C)c(-c2ccc(Cl)c(S(=O)(=O)NCCO)c2)s1`, the Potency was 8.33 µM (active).

In the case of `Cc1cccc(Oc2cnc(=O)[nH]c2)c1`, the “viability (% of control)” value is 107% (inactive).

With `COc1cc2c(cc1OC)CC(=O)N(CCCN(C)C[C@H]1Cc3cc(OC)c(OC)cc31)CC2`, the “viability (% of control)” value was 115% (inactive).

Regarding `Oc1ccc(C2=Cc3ccc(O)cc3OC2)cc1`, the Potency is 0.525 µM (active).

With `CC[C@H](Nc1ncnc2nc[nH]c12)c1nc2cccc(F)c2c(=O)n1-c1ccccc1`, the Potency is 4.68 µM (active).

Turning to `CCc1cncnc1N1CCN(Cc2nc3ccc(C(F)(F)F)cc3[nH]2)CC1`, the Potency is 11.8 µM (active).

With `CCCCNc1ncc(-c2ccc(CN3CCOCC3)cn2)c(NC2CCC(O)CC2)n1` (stereo not given), the Potency was 1.15 µM (active).

With `CC(C)(C)C(=O)CN1C(=O)[C@H](NC(=O)Nc2cccc(C(=O)O)c2)CN(C2CCCCC2)c2ccccc21`, the “viability (% of control)” value was 116% (inactive).

Consider `C[Se]CCC(N)C(=O)O` (stereo not given), for which the “viability (% of control)” value is 102% [at 92.2 µM] (inactive).

For the molecule `Clc1cccc(-n2nnnc2NCc2ccccc2Oc2ccccn2)c1Cl`, the “viability (% of control)” value was 111% (inactive).

Take `CS(=O)(=O)c1ccc(C2=C(c3ccccc3)C(=O)OC2)cc1`: the “viability (% of control)” value is 99.2% (inactive).

Turning to `Fc1ccc(CNc2ncnc3ccc(F)cc23)cc1`, the Potency was 4.17 µM (active).

Turning to `C[C@@H](N)C1CCC(C(=O)Nc2ccncc2)CC1` (stereo not given in full), the “viability (% of control)” value was 99.5% (inactive).

As to `FC(F)(F)c1ccc(CNc2ccc(Cc3c[nH]c4ncccc34)cn2)cc1`, the Potency was 20.9 µM (active).

Turning to `COc1ccc2nc3cc(Cl)ccc3c(Nc3cc(CN4CCCC4)c(O)c(CN4CCCC4)c3)c2n1`, the Potency is 7.42 µM (active).

As for `CNC(=O)c1ccc(Nc2ncc(C(F)(F)F)c(NCc3nccnc3N(C)S(C)(=O)=O)n2)cc1`, the Potency is 4.68 µM (active).

Turning to `COc1ccc(COc2cc3oc(=O)c4cc(C(C)O)ccc4c3cc2OC)cc1` (stereo not given), the Potency was 14.8 µM (active).

`COc1cc(OC)c2c(=O)[nH]c(-c3cc(C)c(OCCO)c(C)c3)nc2c1`: the Potency was 14.8 µM (active).

Consider `CC(C)(C)C(=O)Oc1ccc(S(=O)(=O)Nc2ccccc2C(=O)NCC(=O)O)cc1`, for which the “viability (% of control)” value is 84.8% (inactive).

In the case of `CCn1nnc2c(N3CCOCC3)nc(-c3ccc(NC(=O)Nc4ccc(C(=O)N5CCN(C)CC5)cc4)cc3)nc21`, the Potency was 0.263 µM (active).

For the molecule `O=C(O)c1cc(=O)c2c(OCC(O)COc3cccc4oc(C(=O)O)cc(=O)c34)cccc2o1`, the “viability (% of control)” value is 135% (inactive).

`NCC1CCC(C(=O)O)CC1` (stereo not given): the “viability (% of control)” value was 121% [at 15.6 µM] (inactive).

For `CC(C)CC(=O)Nc1n[nH]c2c1CN(C(=O)C1CCN(C)CC1)C2(C)C`, the Potency was 1.32 µM (active).

Consider `Oc1ccc(-c2ccc(-c3cc(Nc4cccc(CNC5CC5)c4)n[nH]3)cc2)c(O)c1`, for which the Potency is 1.86 µM (active).

Consider `COc1ccc([C@@H]2Sc3ccccc3N(CCN(C)C)C(=O)[C@@H]2OC(C)=O)cc1`, for which the “viability (% of control)” value was 97.6% (inactive).
